In PubChem BioAssay (Tox21):
A number with no mark means an inactive call. The source made the active and inactive calls. Calls come from the whole dose curve; as a rule, active = well fitted curve in the direction sought with a large enough effect in the repeat runs; inconclusive = weak or mixed curves; inactive = flat fitted curve, though single readings scatter.

test: qHTS assay to test for compound auto fluorescence at 590 nm (red) in HepG2 cell free culture (AID 720684); conditions: cell-free medium autofluorescence, red 540/590 nm; series mostly up to 91.3 µM; fluorescence, % of Rose Bengal: at the top concentration
Description: U.S. Tox21 Program National Center for Advancing Translational Sciences [NCATS] NIH Chemical Genomics Center [NCGC] U.S. Environmental Protection Agency [EPA] National Institutes of Environmental Health Sciences [NIEHS] National Toxicology Program [NTP] U.S. Food and Drug Administration [FDA] Tox21 Assay Overview: Compound auto fluorescence often interferes with screening of the compound library against various biological targets and signaling pathways. Some of these compounds may have fluorophoric properties. Such properties may interfere with the assay outputs resulting in false positives and/or negatives. To decrease such complications and ensure the compound activities are relevant in terms of biological response, the Tox21 10K compound library was screened for auto fluorescence. From the fluorophores used as reporter signals in our screening assays, the auto fluorescence equivalencies of compounds against three fluorophores have been evaluated: Triamterene, Fluorescein and Rose Bengal sodium for blue, green and red fluorescence, respectively. The fluorescence intensities were measured using Excitation/Emission wavelengths at 405/460nm, 485/535nm and 540/590nm for blue, green and red labels, respectively. This assay includes the red fluorescence data.
Tox21 Assay Protocol Summary: 5 uL of culture medium (MEM containing 10% FBS) per well was dispensed into black wall/clear bottom 1536-well plates using a Multidrop Combi Dispenser (ThermoFisher Scientific, Waltham, MA). After 23 nL compound or DMSO vehicle was transferred into assay plate by a pintool work station (Kalypsys, San Diego, CA), fluorescence intensities in the assay plates were measured by an Envision (PerkinElmer, Shelton, CT) plate reader using three labels for measuring blue, green and red fluorescence at […] 460, 535 and 590nm respectively.
% is set by controls: 0 for no effect and ±100 for the full control effect.

Row | SMILES | fluorescence, % of Rose Bengal | Potency
1 | COc1cc(Cl)c(OC)cc1N | -0.0215% | 
2 | CCCCCCCN | -0.0122% [at 95.7 µM] | 
3 | C=C1C(=C/C=C2\CCC[C@]3(C)[C@@H]([C@H](C)/C=C/[C@@H](O)C4CC4)CC[C@@H]23)C[C@@H](O)C[C@@H]1O | -0.0247% [at 46 µM] | 
4 | O=C(O)C1(C(=O)Nc2ccc(Cl)cc2Cl)CC1 | 0.0213% | 
5 | CNCCCN1c2ccccc2CCc2ccccc21 | 0.569% [at 18.6 µM] | 
6 | CCn1cc(C(=O)O)c(=O)c2cnc(N3CCNCC3)nc21 | -0.185% [at 18.6 µM] | 
7 | CC(=O)OC[C@H]1O[C@@H](n2ncc(=O)[nH]c2=O)[C@H](OC(C)=O)[C@@H]1OC(C)=O | 0.598% [at 46 µM] | 
8 | Nc1cccc(S(=O)(=O)c2cccc(N)c2)c1 | 0.0382% | 
9 | COC(C)(C)CCO | -0.507% | 
10 | CCCCCCCCCOS(=O)(=O)O | 0.144% | 
11 | CCC(C)(C)CC | -0.245% [at 95.7 µM] | 
12 | Nc1ncn([C@H]2C[C@H](O)[C@@H](CO)O2)c(=O)n1 | -0.251% [at 46 µM] | 
13 | O=P(O)(OCc1ccccc1)OCc1ccccc1 | -0.125% | 
14 | OCCN1CCN(CCCN2c3ccccc3C=Cc3ccccc32)CC1 |  | inactive
15 | NCC(=O)CCC(=O)O | 0.454% [at 46 µM] | 
16 | CCN(CC)CCNc1ccc(CNC=O)c2sc3ccc(OC)cc3c(=O)c12 | -0.039% | 
17 | COS(=O)(=O)C(F)(F)F | -0.002% [at 95.7 µM] | 
18 | CC1(c2ccccc2)OC(C(=O)O)=CC1=O (stereo not given) | 0.002% [at 46 µM] | 
19 | CN(C)CCN(Cc1ccccc1)c1ccccn1 | -0.481% [at 46 µM] | 
20 | CCCn1cnc2c1c(=O)n(CCCCC(C)=O)c(=O)n2C | 0.0177% [at 46 µM] | 

Row | SMILES | fluorescence, % of Rose Bengal | Potency
21 | CC(=O)NO | -0.202% [at 46 µM] | 
22 | NCCCN1CCOCC1 | -0.169% | 
23 | C=C1[C@H]2CC[C@@H]3[C@H]2C(C)(C)CCC[C@]13C | -0.178% | 
24 | O=[N+]([O-])c1ccc2[nH]ncc2c1 | 0.107% | 
25 | Nc1cccc([N+](=O)[O-])c1 | -0.218% | 
26 | CCOc1ccc(N=Nc2ccc(/C=C/c3ccc(N=Nc4ccc(OCC)cc4)cc3S(=O)(=O)O)c(S(=O)(=O)O)c2)cc1 | 0.0473% | 
27 | CCO[Si](CCCCl)(OCC)OCC | -0.0204% | 
28 | C[N+]1(C)CCC(OC(=O)C(O)(c2ccccc2)C2CCCC2)C1 (stereo not given) |  | inactive
29 | ClCCOCCOCCCl | 0.0708% | 
30 | O=C(OCCc1ccccc1)c1ccccc1 | -0.157% | 
31 | C=CC1CC2C=CC1C2 (stereo not given) | 0.0975% | 
32 | COc1ccc(S(=O)(=O)N2C(=O)[C@@](c3ccccc3OC)(N3C[C@H](O)C[C@H]3C(=O)N(C)C)c3cc(Cl)ccc32)c(OC)c1 | -0.0183% | 
33 | C[C@@H]1C[C@H]2O[C@@]3(O[C@@H]2C(C)(C)O)[C@H](O)[C@@]2(C)[C@@H]4CC[C@H]5C(C)(C)[C@@H](O[C@@H]6OC[C@@H](O)[C@H](O)[C@H]6O)CC[C@@]56C[C@@]46CC[C@]2(C)[C@@H]13 | -0.108% | 
34 | CCCCCCCCCCO[C@@H]1O[C@H](CO)[C@@H](O)[C@H](O)[C@H]1O | -0.0481% | 
35 | CCCCOC(=O)CCCCCCCC(=O)OCCCC | -0.251% | 
36 | CCc1c(C(=O)NN2CCCCC2)nn(-c2ccc(Cl)cc2Cl)c1-c1ccc(Br)cc1 | 0.0945% | 
37 | Cc1oc2c(NC(=O)c3c(Cl)cccc3Cl)cccc2c1C(C)(C)O | 0.0103% | 
38 | C/C(=C(\CCOP(=O)(O)O)SC(=O)c1ccccc1)N(C=O)Cc1cnc(C)nc1N | 0.0762% [at 18.6 µM] | 
39 | COCC(C)OC(C)=O (stereo not given) | -0.0501% | 
40 | CCCCCCCCCCCc1ccccc1 | 0.0369% | 
